Consider seven compounds from PubChem BioAssay (NCATS).

Records with an inconclusive call do not appear. Where a call stands in place of a potency, no number is given. Calls of active or inactive are those of the source. The call rests on the fitted dose curve; in most records, active means well fitted inhibition curve with a large enough effect; inconclusive means small, poorly fitted or top-dose-only effect; inactive means no such curve, though single readings can be large or run the other way.

A short description of this assay: qHTS for Inhibitors of the Aldehyde Dehydrogenase Family (ALDH1A2, ALDH1A3, ALDH2, ALDH3A1) (AID 2061307). Further: nearly all actives have a fitted effect of over 50% in size. The note with it: ALDH inhibition qHTS; series mostly up to 50.3 µM. (In general: In qHTS, concentration-response curves come from the screen itself.)
`N[C@H](CCC(=O)Nc1cccc(-c2nn3c(=O)cc(N4CCNCC4)nc3s2)c1)C(=O)O`: the Potency entry was “inactive”.
Regarding `CC/C=C\C/C=C\C/C=C\C/C=C\C/C=C\C/C=C\CCC(=O)NCCN(C)C`, the Potency result was “inactive”.
As for `COc1ccc(NC(=O)Cn2ncc3ccccc3c2=O)cc1S(=O)(=O)N1CCOCC1`, the entry is “inactive”.
As for `O=C(NCc1ccc(F)cc1)c1nc(-c2ccc(F)cc2)c2ccccn12`, the entry is “inactive”; as for `Cc1n[nH]c(C)c1-n1c2c(cc(-c3nc(-c4ccc(Cl)cc4)cs3)c1=O)C(=O)CC(C)(C)C2`, “inactive”; as for `NS(=O)(=O)c1ccc(Cc2cn(-c3nc(C(=O)O)cs3)c3ccccc23)cc1`, “inactive”.
Regarding `N#CC1CCN(c2nc(Br)cs2)CC1`, the Potency result was “inactive”.
